Counter-ions that a name gives are not always drawn. ± gives the standard deviation of the averaged measurements.
The compounds below were run on HT-1080 (assay: relative cell viability with RSL3 co-treatment (fraction of control); higher = stronger protection from RSL3-induced ferroptosis (higher viability)). Details: 10 µM.
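Further: viability read as CCK-8 absorbance at 450 nm in cells co-exposed to the GPX4 inhibitor RSL3, relative to a 0.01% DMSO vehicle control.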

SMILES | relative cell viability
CNC(=O)Nc1ccc(-c2nc(N3CC4CCC(C3)O4)c3cnn(C4CCC5(CC4)OCCO5)c3n2)cc1 | 0.483 ± 0.14
Cc1ccc(NC(=O)c2cccc(N(C)C)c2)cc1NC(=O)c1ccc(O)cc1 | 0.587 ± 0.15
COc1cc2c(c(OC)c1OC)-c1c(cc3c(c1OC)OCO3)CC(C)C(C)C2 (stereo not drawn) [Schisandrin B (Sch B)] | 1.01 ± 0.17
Oc1cc(O)cc(/C=C/c2ccc(O)c(O)c2)c1 [Piceatannol] | 0.717 ± 0.04
CC(C)(O)CC(=O)NCCn1ccc2ncnc(Nc3ccc(Oc4cccc(C(F)(F)F)c4)c(Cl)c3)c21 | 0.567 ± 0.04
O=C1NC(=O)/C(=C/c2cccc(C(F)(F)F)c2)S1 | 0.807 ± 0.015
Cc1c(NC(=O)c2ccc(C(C)(C)C)cc2)cccc1-c1cn(C)c(=O)c(Nc2ccc(C(=O)N3CCOCC3)cc2)n1 | 0.647 ± 0.1
Fc1cc(-c2cccc3ncc(-c4cnn(C5CCNCC5)c4)nc23)cc(F)c1CN1CCOCC1 | 0.787 ± 0.058
CN(C)C/C=C/C(=O)Nc1cc2c(Nc3ccc(F)c(Cl)c3)ncnc2cc1O[C@H]1CCOC1 [Afatinib (BIBW2992)] | 0.72 ± 0.061
CCc1cc(Nc2nccc(-c3c(-c4ccc(OC)c(C(=O)Nc5c(F)cccc5F)c4)nc4ccccn34)n2)c(OC)cc1N1CCC(N2CCN(S(C)(=O)=O)CC2)CC1 | 0.55 ± 0.01
Cn1c(=O)c(F)c(Nc2ccc(I)cc2F)c2c(=O)n(C[C@@H](O)CO)cnc21 | 0.71 ± 0.017
CC(C)(C#N)c1ccc(N2C(=O)OCc3cnc4ccc(-c5cnc6ccccc6c5)cc4c32)cc1 | 0.45 ± 0.18
CCS(=O)(=O)c1cccc(-c2cc(C(=O)NC3CCN(C)CC3)c(C)c3[nH]c4ncc(C)cc4c23)c1 | 0.397 ± 0.046
CCCS(=O)(=O)Nc1ccc(F)c(C(=O)c2c[nH]c3ncc(Cl)cc23)c1F | 0.64 ± 0.036
O=C(Nc1cccc(Nc2ncc(Br)c(NCCc3cnc[nH]3)n2)c1)N1CCCC1 | 0.743 ± 0.04
CNS(=O)(=O)C[C@H]1CC[C@H](N(C)c2[nH]cnc3nccc2-3)CC1 [Oclacitinib] | 0.927 ± 0.075
CCN1CCN(Cc2ccc(Nc3ncc(F)c(-c4cc(F)c5nc(C)n(C(C)C)c5c4)n3)nc2)CC1 | 0.42 ± 0.026
CNC(=O)c1cc(Oc2ccc(NC(=O)Nc3ccc(Cl)c(C(F)(F)F)c3)cc2)ccn1 [Sorafenib Tosylate] | 0.317 ± 0.04
CCC[C@H](NC(=O)/C(C#N)=C/c1cccc(Br)n1)c1ccccc1 [Degrasyn (WP1130)] | 0.793 ± 0.064

SMILES | relative cell viability
CN1CC[C@H](c2c(O)cc(O)c3c(=O)cc(-c4ccccc4Cl)oc23)[C@H](O)C1 [Flavopiridol (Alvocidib)] | 0.49 ± 0.13
COc1ccc(-c2ccc3c(N4CCOCC4)nc(N4C[C@@H](C)O[C@@H](C)C4)nc3n2)cc1CO | 0.7 ± 0.07
O=C1NCCc2[nH]c(-c3ccncc3)cc21 | 0.69 ± 0.04
C=CC(=O)Nc1cccc(Oc2nc(Nc3ccc(N4CCN(C)CC4)cc3)nc3ccsc23)c1 | 0.55 ± 0.082
O=C1NC(=O)/C(=C/c2ccc3c(c2)OC(F)(F)O3)S1 | 0.82 ± 0.07
C[C@H](NC(=O)/C(C#N)=C/c1cccc(Br)n1)c1ccccc1 | 0.807 ± 0.13
O=C(Nc1ccc(OC(F)(F)F)cc1)c1sccc1NCc1ccnc2ccccc12 | 0.57 ± 0.095
Cc1cnc(Nc2ccc(N3CCN(C)CC3)cc2)nc1Nc1cccc(S(=O)(=O)NC(C)(C)C)c1 | 0.223 ± 0.061
COc1cc(Nc2ncc(F)c(Nc3ccc4c(n3)NC(=O)C(C)(C)O4)n2)cc(OC)c1OC | 0.88 ± 0.095
NC1(Cc2ccc(Cl)cc2)CCN(c2ncnc3[nH]ccc23)CC1 | 0.473 ± 0.25
CCN1CCN(Cc2ccc(C(=O)Nc3ccc(C)c(Oc4ccc5c(c4)CC(=O)N5)c3)cc2C(F)(F)F)CC1 | 0.46 ± 0.046
C[C@@H]1COC(Nc2ccc3ncnc(Nc4ccc(OCc5nccs5)c(Cl)c4)c3c2)=N1 [Varlitinib] | 0.597 ± 0.1
CNC(=O)c1ccccc1Sc1ccc2c(/C=C/c3ccccn3)n[nH]c2c1 [Axitinib] | 0.63 ± 0.22
C=CC(=O)Nc1cccc(Nc2nc(Nc3ccc(NC4CN(CCF)C4)cc3OC)ncc2C(F)(F)F)c1 | 0.443 ± 0.068
COC(=O)Nc1ccc(-c2nc(N3CCOCC3)c3cnn(C4CCN(C(=O)OC)CC4)c3n2)cc1 | 0.547 ± 0.18
CN1CCC(CNc2ccc3ncc(-c4cccc(OC(F)(F)F)c4)n3n2)CC1 [SGI-1776 free base] | 0.507 ± 0.16
CC[C@@H]1C(=O)N(C)c2cnc(Nc3ccc(C(=O)N[C@H]4CC[C@H](N5CCN(CC6CC6)CC5)CC4)cc3OC)nc2N1C(C)C [Volasertib (BI 6727)] | 0.397 ± 0.15
CCn1c2ccccc2c2cc(Nc3ccnc(NCCCN4CCOCC4)n3)ccc21 | 0.64 ± 0.089
O=C(O)[C@]1(Cc2cccc(Nc3nccs3)n2)CC[C@@H](Oc2cccc(Cl)c2F)CC1 | 1.02 ± 0.14

Reference: the supplement of paper PMC9588786
